The campaign covered roughly 16,000 compounds. About 2,600 (16%) were called active. Roughly 20% stayed inconclusive and do not appear here. The list is a sample of the results. A number with no mark means an inactive call. The call rests on the fitted dose curve; in most records, active means well fitted curve in the direction sought with a large enough effect; inconclusive means small, poorly fitted or top-dose-only effect, or effect the other way; inactive means no such curve, though single readings can be large or run the other way.
On the % scale 0 is the no-effect control and ±100 the full control effect.

In this test the target is Cytochrome P450 2D6 (Homo sapiens) (UniProt P10635). Description: Cytochrome panel assay with activity outcomes. Particulars: recombinant CYP, pro-luciferin dealkylation, luminescence, p450-cyp2d6; series mostly up to 57.1 µM.
Cytochrome P450 2D6 (Homo sapiens), sequence (P10635 whole entry, looked up): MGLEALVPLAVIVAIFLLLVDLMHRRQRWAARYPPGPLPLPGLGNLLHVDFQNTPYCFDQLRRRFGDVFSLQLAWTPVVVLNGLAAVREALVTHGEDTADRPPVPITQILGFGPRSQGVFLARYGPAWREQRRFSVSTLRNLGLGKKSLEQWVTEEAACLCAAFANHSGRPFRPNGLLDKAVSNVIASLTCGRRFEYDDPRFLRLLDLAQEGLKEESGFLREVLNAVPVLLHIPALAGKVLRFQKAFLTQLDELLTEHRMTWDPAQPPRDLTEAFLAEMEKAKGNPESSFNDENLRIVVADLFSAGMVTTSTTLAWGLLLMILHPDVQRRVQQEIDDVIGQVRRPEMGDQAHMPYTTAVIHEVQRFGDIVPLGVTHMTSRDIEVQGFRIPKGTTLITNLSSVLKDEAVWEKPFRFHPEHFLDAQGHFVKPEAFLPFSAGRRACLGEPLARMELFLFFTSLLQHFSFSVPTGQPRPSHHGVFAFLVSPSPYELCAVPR
What is called AC50 is the midpoint of the concentration-response curve, whichever way the signal moves. `CCOC(=O)CNS(=O)(=O)c1cc(-c2nn(C)c(=O)c3ccccc23)ccc1C`: the AC50 result was “inactive”.

On to `CC(=O)OC[C@@H]1O[C@H](C/C=N\OC[C@@H](C)[C@H](OCc2ccccc2)C(C)C)C=C[C@@H]1OC(C)=O`, for which the activity, negative = inhibition was -1.74% [at 11.4 µM].

On to `CN(C(=O)CN(CCO)CC(=O)N(C)C(C)(C)Cc1ccccc1)C(C)(C)Cc1ccccc1`, for which the half-maximal activity concentration (AC50) is 3.16 µM (active).

For the molecule `COc1ccc(CNC(=O)c2cnc(C)cn2)cc1`, the AC50 result is “inactive”.

For the molecule `COc1cc(C(=O)Nc2cc(C(F)(F)F)ccc2Cl)cc(OC)c1OC`, the AC50 entry is “inactive”.

Turning to `CN(Cc1ccco1)c1ncncc1-c1cccc(C#N)c1`, the AC50 result is “inactive”.

Turning to `CCC[C@H]1C[C@H](C(=O)N[C@H]([C@@H]2O[C@H](SC)[C@@H](O)[C@H](O)[C@@H]2O)[C@H](C)O)N(C)C1`, the AC50 result is “inactive”.

On to `CCN(CC)S(=O)(=O)c1ccc(C(=O)Nc2ncn(Cc3ccccc3)n2)cc1`, for which the AC50 entry is “inactive”.

For `CCOC(=O)C(=Cc1ccc(F)cc1)C(=O)OCC`, the AC50 result is “inactive”.

`CCCC1CCC(c2ccc(C(N)=O)cc2)CC1` (configuration not stated): the AC50 entry is “inactive”.

On to `CCCCCN(CCCCC)C(=O)[C@H](CCC(=O)O)NC(=O)c1ccc(Cl)c(Cl)c1`, for which the AC50 result was “inactive”.

On to `CCOC(=O)c1[nH]c(C)c(C)c1C`, for which the AC50 result was “inactive”.

Consider `CC(=O)Nc1ccc(NC(=O)CSc2nnc(-c3ccccc3)n2Cc2ccc3c(c2)OCO3)cc1`, for which the half-maximal activity concentration (AC50) is 12.6 µM (active).

As to `COc1ccc(COC(=O)N/N=C2/C[C@@H](O)[C@@H](O)[C@@H]3[C@H]4C(=O)N(c5ccc(F)cc5F)C(=O)[C@@H]4CC[C@@H]23)cc1`, the activity, negative = inhibition was -3.12% [at 11.4 µM].

For `Cn1cccc1C(=O)N1CCC2(CCN(C(=O)Nc3ccccc3)CC2)CC1`, the AC50 result was “inactive”.

Take `CCNc1ncc2nc(-c3ccccc3)c(=O)n(CCOC)c2n1`: the AC50 is 3.16 µM (active).

`COc1ccc(NS(=O)(=O)c2cc(-c3nnnn3C)ccc2OC)cc1`: the AC50 result was “inactive”.

`Cc1cc(C)c(C#N)c(SCc2cc3c(cc2Cl)OCO3)n1`: the AC50 is 8.91 µM (active).

In the case of `NCCSCCC(=O)O`, the activity, negative = inhibition was -2.86% [at 11.4 µM].

In the case of `O=S(=O)(N/N=C\c1ccc2c(c1)OCO2)c1ccc(Cl)cc1`, the AC50 is 7.94 µM (active).

Take `CC(=O)OC[C@@H]1O[C@H](C/C=N\O[C@@H](C)CN2CCCCc3nc(C)c(C)cc32)C=C[C@@H]1OC(C)=O`: the AC50 is 3.16 µM (active).

Turning to `CCNc1ncc2nc(-c3ccccc3)c(=O)n(Cc3ccc(F)cc3)c2n1`, the AC50 result is “inactive”.

Take `C=C(C)[C@@H]1CC=C(C(=O)O)CC1`: the AC50 result was “inactive”.

Regarding `O=C(NCCOC12CC3CC(CC(C3)C1)C2)c1cccc(Br)c1`, the AC50 entry is “inactive”.

For the molecule `Cc1ccc(NC(=O)CSCC(=O)Nc2ccc(N3CCOCC3)c(Cl)c2)cc1`, the AC50 is 14.1 µM (active).

In the case of `c1ccc(CSc2nnc([C@@H]3CCCN3)o2)cc1`, the AC50 entry was “inactive”.

As for `COc1cc(/C=C(\C#N)C(N)=O)cc(CSc2nc3ccccc3s2)c1O`, the AC50 is 0.0251 µM (active).

Regarding `COc1cccc(-c2ccc3ncnc(N(C)C)c3c2)c1`, the AC50 was 10 µM (active).

On to `COC(=O)c1c(-c2cc(OC)c(OC)c(OC)c2)c2ccnc(OCc3ncccn3)c2c(=O)n1Cc1ccnc(C)c1`, for which the AC50 entry is “inactive”.

Consider `N#Cc1nc(-c2ccc(F)cc2)oc1N1CCCC1`, for which the AC50 entry was “inactive”.

`Cc1cc(NC(=O)CCCC(=O)OCC(F)(F)C(F)F)cc(C)c1C(=O)O`: the AC50 entry was “inactive”.

In the case of `CN(C)S(=O)(=O)c1cccc(NC(=O)COC(=O)c2ccc(Br)o2)c1`, the AC50 result was “inactive”.

For the molecule `Cc1ccc(NC(=O)c2cccc(N(C)C)c2)cc1NC(=O)c1ccc(O)cc1`, the AC50 entry is “inactive”.

On to `Oc1cccc2ccc(SSc3ccc4cccc(O)c4n3)nc12`, for which the activity, negative = inhibition was -0.179% [at 11.4 µM].

With `Nc1ccc(N=Nc2c(S(=O)(=O)O)cc3ccccc3c2S(=O)(=O)O)cc1`, the activity, negative = inhibition is 8.88% [at 11.4 µM].

As to `Cn1nnnc1SCc1ccccc1[N+](=O)[O-]`, the AC50 entry was “inactive”.

Take `Cc1cccc(CNc2nc(-c3ccccc3CN(C)C)nc3ccccc23)c1`: the half-maximal activity concentration (AC50) was 12.6 µM (active).

Regarding `CNNCc1ccc(C(=O)NC(C)C)cc1`, the AC50 entry is “inactive”.

Regarding `CN(C)S(=O)(=O)Oc1ccsc1C(=O)Nc1ccc(Cl)cc1`, the concentration at half-maximal activity (AC50) is 22.4 µM (active).

Consider `NS(=O)(=O)c1cc(C(=O)O)cc(N2CCCC2)c1Oc1ccccc1`, for which the AC50 entry was “inactive”.

As for `NC1(C(=O)O)C[C@@H](C(=O)O)[C@H](C(=O)O)C1`, the AC50 entry was “inactive”.

For `COc1ccccc1N1CCN(CCN2C(=O)c3ccccc3C(C)(C)C2=O)CC1`, the AC50 result was “inactive”.

`N=c1sc2ccccc2n1CCS` (tested in a mixture with another compound): the concentration at half-maximal activity (AC50) was 0.316 µM (active).

Consider `C#C[C@@]1(O)CC[C@@H]2[C@@H]3CCC4=CC(=O)CC[C@@H]4[C@H]3CC[C@]21CC`, for which the AC50 result is “inactive”.

On to `O=C(COC(=O)c1cccnc1Cl)c1ccccc1`, for which the AC50 entry was “inactive”.

Take `Cc1ccccc1CS(=O)(=O)CCC(=O)NCCCN1CCN(c2ccccc2F)CC1`: the AC50 is 3.55 µM (active).

In the case of `CC(C)CCN1C(=O)c2ccc(-c3nc4ccccc4c(=O)o3)cc2C1=O`, the AC50 entry is “inactive”.

In the case of `O=c1cc(CSc2ccccc2)[nH]c(=S)[nH]1`, the AC50 result is “inactive”.

`O=P(O)(COc1ccccc1)COc1ccccc1`: the AC50 entry is “inactive”.

For `N#Cc1cccc(NC(=O)N2CCCC3(CCN(C(=O)c4cc(C(F)(F)F)cc(C(F)(F)F)c4)CC3)C2)c1`, the AC50 result was “inactive”.

In the case of `CCOC(=O)c1cc(-c2ccccc2)sc1NC(=S)Nc1cc(C)ccn1`, the AC50 entry was “inactive”.

Take `O=C(c1ccco1)N1CCC2(CC1)CCN(C(c1ccccc1)c1ccccc1)CC2`: the AC50 is 5.01 µM (active).

As to `CCS(=O)(=O)N1CCC(C(=O)NCc2cccnc2)CC1`, the AC50 entry was “inactive”.

Consider `C[C@@H](CC(=O)O)[C@@H](N)C(=O)O`, for which the AC50 result was “inactive”.

`COc1ccc(CNc2nc3ccccc3n2Cc2ccccc2)cc1OC`: the half-maximal activity concentration (AC50) is 0.794 µM (active).

Turning to `Cc1ccc(CNc2nc(N)c([N+](=O)[O-])c(Nc3ccc(F)cc3)n2)cc1`, the AC50 entry was “inactive”.

Take `Fc1cc(Br)ccc1NC(=S)NCCc1ccccc1`: the AC50 was 20 µM (active).

For the molecule `CC(=O)NC(C)C(c1cccs1)N1CCN(c2ccccc2)CC1` (configuration not stated), the AC50 entry was “inactive”.

With `Nc1cc(N)nc(SCC(=O)c2ccccc2)n1`, the AC50 entry is “inactive”.

`CCCCSc1nnc(-c2ccc(C)cc2)n1C`: the AC50 result was “inactive”.

In the case of `O=C(CCCCCn1c(=S)[nH]c2cc3c(cc2c1=O)OCO3)N1CCN(C2CCCCC2)CC1`, the AC50 was 8.91 µM (active).

Consider `C(=N\Nc1nc(Nc2ccccc2)nc(N2CCOCC2)n1)/c1c[nH]c2ccccc12`, for which the AC50 result is “inactive”.

In the case of `COC(=O)N1CCC2(CC1)CN(C(=O)Nc1cccc(C#N)c1)C2`, the AC50 entry was “inactive”.

As for `COC(=O)c1ccccc1NC(=O)C1CCN(C(=O)c2ccc(OC)cc2)CC1`, the AC50 result is “inactive”.

In the case of `CN(C)/C=C/C(=O)c1ccc(F)cc1`, the AC50 entry was “inactive”.

Consider `COc1ccc2nc(C)cc(SCC(=O)Nc3c(C)cc(C)cc3C)c2c1`, for which the AC50 result was “inactive”.

On to `O=C(O)CS(=O)c1ccc2c3c(cccc13)C(=O)c1ccccc1-2` (configuration not stated), for which the activity, negative = inhibition is 21.8% [at 11.4 µM].

In the case of `CCOC(=O)NC(NC(=O)OCC)C(=O)c1ccc(F)cc1`, the AC50 result was “inactive”.

Regarding `CC(=O)Nc1c(I)c(C(=O)N[C@H]2[C@@H](O)[C@H](O)[C@H](CO)O[C@@H]2O)c(I)c(N(C)C(C)=O)c1I`, the activity, negative = inhibition is 6% [at 25.6 µM].

For `COc1cc(OC)c(C(=O)CCCCN2CCC3(CC2)NC(=O)NC3=O)cc1NS(=O)(=O)c1ccc(C(F)(F)F)cc1`, the AC50 entry was “inactive”.

Regarding `CC(=O)Nc1sc2c(c1CN1CCN(C)CC1)CCCC2`, the AC50 is 12.6 µM (active).

On to `COCCNC(=O)Cn1cnc2ccc(S(=O)(=O)N3CCC(C)CC3)cc2c1=O`, for which the AC50 result is “inactive”.

With `CCOC(=O)c1c(C)nc2sc3c(=O)n(-c4ccc(C(C)=O)cc4)nnc3c2c1-c1ccc(Cl)cc1`, the AC50 entry was “inactive”.

`C/C(CC(=O)Nc1ccccn1)=N\NC(=O)C(=O)Nc1cccc(Cl)c1C`: the AC50 result was “inactive”.

With `Cc1cccc(NC(=S)N2CCC(N(C)CC3CCCO3)CC2)c1C` (configuration not stated), the AC50 entry was “inactive”.

For the molecule `O=C(c1ccncc1)N1CCC[C@@]2(CCN(c3ccccn3)C2)C1`, the AC50 entry is “inactive”.

Turning to `C[N+]1(C)C[C@@H](O)C[C@@H]1C(=O)[O-]`, the AC50 result was “inactive”.

As to `Fc1ccc2nc3[nH]c4ccccc4c3nc2c1`, the AC50 entry was “inactive”.

In the case of `CCNc1nc(NCC)nc(ON=C(C)C)n1`, the AC50 result was “inactive”.

Turning to `CCNc1ncc2nc(CCc3ccccc3)c(=O)n(-c3ccccc3)c2n1`, the AC50 was 0.1 µM (active).

With `O=C(Nc1nnc(C2CC2)s1)c1ccc(S(=O)(=O)c2ccccc2)cc1`, the AC50 entry was “inactive”.

As for `CCc1ccc2c(c1)c(N=NC1=NC(=O)CS1)c(O)n2CC`, the AC50 result was “inactive”.

With `O=C(NC1CCCC1)c1cnn2c(C(F)(F)F)cc(-c3ccco3)nc12`, the AC50 result is “inactive”.

Regarding `O=C1CC(N(O)C2CC(=O)N(Cc3ccccc3)C2=O)C(=O)N1Cc1ccccc1` (configuration not stated), the AC50 entry was “inactive”.

Regarding `Cc1ccc(CN(C(=O)c2cc3ccccc3oc2=O)C2CCS(=O)(=O)C2)cc1` (configuration not stated), the AC50 result is “inactive”.

As for `N#Cc1c(NC(=O)CCC(=O)O)ccc2ccccc12`, the activity, negative = inhibition was 7.11% [at 11.4 µM].

Consider `CC[C@@H]1CN2CCc3cc(OC)c(OC)cc3[C@H]2C[C@@H]1C[C@H]1NCCc2cc(OC)c(OC)cc21`, for which the AC50 entry is “inactive”.

Regarding `CC(C)NC(=O)CSc1nnc(C2CC2)n1-c1ccccc1`, the AC50 result is “inactive”.

For the molecule `O=C(N/N=C/c1c(Nc2cccc(C(F)(F)F)c2)nc2ccccn2c1=O)c1ccccc1`, the AC50 result was “inactive”.

As for `COc1cc(-n2ccnc2SC)c(Cl)cc1Cl`, the AC50 entry is “inactive”.

On to `O=C(O)/C=C1\NC(=O)c2ccccc21`, for which the AC50 result was “inactive”.

In the case of `NC(=O)c1ccc(NC(=O)C2CCCO2)cc1` (configuration not stated), the AC50 result was “inactive”.

For the molecule `COc1ccc(Oc2ncc3nc(-c4cccs4)c(=O)n(-c4ccccc4)c3n2)cc1`, the AC50 result was “inactive”.

Regarding `N#Cc1cc2nc(O)c(O)nc2cc1[N+](=O)[O-]`, the AC50 result was “inactive”.

`O=[N+]([O-])c1ccc(N2CCCC2)cc1N1CCCC1`: the AC50 result is “inactive”.

For the molecule `Cc1ccc(S(=O)(=O)N(CCCN2CCCC2=O)Cc2cc3c(C)ccc(C)c3[nH]c2=O)cc1`, the AC50 is 14.1 µM (active).

As to `CC1CC(C)CN(C(=O)CNS(=O)(=O)c2ccc(Br)s2)C1` (configuration not stated), the AC50 was 3.16 µM (active).

Regarding `Clc1ccc(COn2c(-c3ccccc3)nc3ccccc32)cc1`, the AC50 is 15.8 µM (active).

For `CCN(CC)CCOC(=O)c1cc(Cl)c(N)cc1OC`, the AC50 is 15.8 µM (active).

In the case of `CC(C)Cc1nc(N2CCN(C(=O)c3ccccc3)CC2)c(C#N)c2c1CCC2`, the AC50 result was “inactive”.

As for `Nc1nc(=S)[nH]c2c1C1(CCCC1)Cc1ccccc1-2`, the AC50 result was “inactive”.

Turning to `CSc1nc(Oc2ccc(=O)[nH]n2)nc(N(C)C)n1`, the AC50 entry was “inactive”.

For the origin of these results see PubChem BioAssay AID1851 (National Center for Advancing Translational Sciences (NCATS), 2009).
